Measurements from PubChem BioAssay AID624331 (National Center for Advancing Translational Sciences (NCATS), 2012).
Inconclusive results are not listed. Values without a mark were called inactive. Active and inactive are the calls of the source. Calls follow the shape of the dose curve; as a rule, active = well fitted activation curve with a large enough effect; inconclusive = small, poorly fitted or top-dose-only effect; inactive = no such curve, though single readings can be large or run the other way.
Potency is read from the fitted curve at half-maximal effect.

Experiment: qHTS assay for re-activators of p53 using a Luc reporter: Hit Validation with no p53 Expressed; as to activity change, positive = activation: 0% is about no effect
Conditions: p53-null cells, luciferase reporter counter-screen; series mostly up to 46.1 µM; activity change, positive = activation: at the top concentration
Method in brief: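 Counter-screen of primary hits in a cell line not transfected with p53, in Opti-MEM with 10% FBS; compounds at several concentrations (10 mM stock, 1:5; top 46.1 µM in well), 24 h at 37 deg C, 5% CO2. Luminescence read after 10 min with Amplite reagent.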
For `CCc1ccc2c(CN(CC)Cc3nc4ccccc4c(=O)[nH]3)cc(=O)oc2c1`, the “activity change, positive = activation” value was 39.4%.
With `CC(C)(C)CC(=O)O/N=C(\N)c1ccccn1` the Potency was 0.164 µM (active).
In the case of `Nc1nonc1-n1nnc(C(=O)N/N=C/c2ccc(OCc3cccc(Cl)c3)cc2)c1CN1CCCCC1`, the “activity change, positive = activation” value is reported as 56.6%.
In the case of `CCc1cc2c(=O)c(-c3ccc4c(c3)OCCO4)coc2cc1OS(C)(=O)=O`, the “activity change, positive = activation” value is reported as 59.3%.
For `Cc1ccc2cc3cc(C(=O)N4CCCCCC4)oc3nc2c1`, the “activity change, positive = activation” value was 47.8%.
With `COc1cc(C(=O)NCCc2cn3ccc(C)cc3n2)cc(OC)c1OC` the “activity change, positive = activation” value was -28.5%.
With `CCN(CC)C(=O)CSC(=Nc1ccccc1F)NC#N` the “activity change, positive = activation” value was 23%.
With `Cc1ccc(NC(=O)/C(Cl)=C/c2ccccc2)cc1C` the “activity change, positive = activation” value was -7.58%.
With `Cc1nc(NC(=O)c2csc3ccccc23)sc1C` the “activity change, positive = activation” value was -13.5%.
For `CC(C)[C@H](NC(=O)c1ccc(Cl)cc1Cl)C(=O)NNc1cccc(C(=O)O)c1`, the “activity change, positive = activation” value was 73.4%.
With `CN1CC(C(=O)Nc2ccc(F)c(Cl)c2)CC1=O` (stereo not given) the “activity change, positive = activation” value was 8.28%.
For `CC(=O)NC(=S)Nc1ccc(NC(=O)c2cccs2)cc1`, the “activity change, positive = activation” value was -1.12%.
With `Fc1cc(NCc2ccccc2)nc(NCc2ccccc2)n1` the “activity change, positive = activation” value was 8.92%.
With `COC(=O)c1cn[nH]c1NC(=S)Nc1ccc(C)cc1Cl` the “activity change, positive = activation” value was 58.3%.
In the case of `Cc1ccccc1Nc1nc(N)nc(COC(=O)c2ccco2)n1`, the “activity change, positive = activation” value is reported as 85.7%.
In the case of `CC(=O)NC1=C(Nc2ccc(N(C)C)cc2)C(=O)c2ccccc2C1=O`, the “activity change, positive = activation” value is reported as 47.3%.
In the case of `COc1cc(C(=S)N2CCOCC2)ccc1OC(=O)c1ccccc1C`, the “activity change, positive = activation” value is reported as 29.9%.
In the case of `Cc1cccc(Nc2cc(=O)[nH]c(=O)[nH]2)c1C`, the “activity change, positive = activation” value is reported as -22.6%.
In the case of `Cc1ccc(Nc2nc(N)nc(CSc3nccn3C)n2)cc1`, the “activity change, positive = activation” value is reported as 89%.
In the case of `Cc1ccc(CNc2cc(C(=O)O)ccc2Cl)s1`, the “activity change, positive = activation” value is reported as 86%.
In the case of `O=C(N/N=C1\CCc2ccccc21)c1ccccc1O`, the “activity change, positive = activation” value is reported as 10.7%.
With `O=C(CC(Nc1ccc(F)cc1)C(=O)OCC(=O)c1cccs1)c1ccccc1` (stereo not given) the “activity change, positive = activation” value was 9.18%.
In the case of `O=c1c2ccccc2oc2ccc(-c3ccc4cc[nH]c4c3)cc12`, the “activity change, positive = activation” value is reported as 42.2%.
For `Cc1ccc(C)n1-c1cccc(NC(=O)c2ccccc2)c1`, the “activity change, positive = activation” value was -22.5%.
In the case of `Cc1sc2nc(CSC(C)C(=O)Nc3ccccn3)[nH]c(=O)c2c1C` (stereo not given), the “activity change, positive = activation” value is reported as 9.27%.
For `COC(=O)Cc1n[nH]c(=S)[nH]c1=O`, the “activity change, positive = activation” value was -10.7%.
In the case of `CC(=O)c1ccc(N2Cc3ccccc3C2=NC(=O)c2cccs2)cc1`, the Potency is reported as 10.3 µM (active).
With `COc1ccccc1C(=O)CSc1nccn1C` the “activity change, positive = activation” value was 68.7%.
In the case of `Cc1cc(F)ccc1NC(=O)Nc1ccc2c(c1)OCO2`, the “activity change, positive = activation” value is reported as -27.5%.
For `CCC(Sc1nc2ccccc2c(=O)n1CCN1CCOCC1)C(=O)NCc1cccnc1` (stereo not given), the “activity change, positive = activation” value was -26.9%.
For `CCN1C(=O)C(=O)N(CC(=O)c2cc(C)n(C3CC3)c2C)C1=O`, the “activity change, positive = activation” value was 50%.
For `Cc1ccc(NC(=O)C2CCCO2)cc1[N+](=O)[O-]` (stereo not given), the “activity change, positive = activation” value was -2.44%.
For `C/C(=N\OCC(=O)NC12CC3CC(CC(C3)C1)C2)c1cc2ccccc2o1`, the “activity change, positive = activation” value was -6.81%.
With `Cc1ccc(/C=N/NC(=O)c2cccs2)s1` the “activity change, positive = activation” value was 33.2%.
With `CS(=O)(=O)n1nc(-c2ccc(Cl)cc2)nc1SCc1ccccc1` the “activity change, positive = activation” value was 68.8%.
For `CN(CC(=O)Nc1ccc(Cl)c(Cl)c1)C(=O)C1CCCC1`, the “activity change, positive = activation” value was -43.5%.
In the case of `O=C(CCS(=O)(=O)c1ccccc1)Nc1nc2c(s1)CCCC2`, the “activity change, positive = activation” value is reported as -9.13%.
With `CC1(C)CC(=O)CC(=O)/C1=N\Nc1c(Cl)cc(Cl)cc1Cl` the “activity change, positive = activation” value was -30.2%.
With `Cc1cc(C)nc(CC(N)=O)n1` the “activity change, positive = activation” value was 10.8%.
In the case of `CC1CCC(NC(=O)C2CCN(C(=O)Nc3ccccc3)CC2)CC1` (stereo not given), the “activity change, positive = activation” value is reported as 9.02%.
